Test results as given in PubChem BioAssay.
Values without a mark were called inactive. No rule for the calls is given here.

The compounds below were run against Pantothenate synthetase (Mycobacterium tuberculosis (strain ATCC 25618 / H37Rv)) (UniProt P9WIL5) (assay: Coupled enzyme confirmation of inhibitors against recombinant Mtb PanC (AID 375;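 also: 0% = full reaction with vehicle and 100% = no enzyme background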)). Settings: coupled enzyme assay; at 10 µM, active compounds read high.
Pantothenate synthetase (Mycobacterium tuberculosis (strain ATCC 25618 / H37Rv)), sequence (P9WIL5 whole entry, looked up): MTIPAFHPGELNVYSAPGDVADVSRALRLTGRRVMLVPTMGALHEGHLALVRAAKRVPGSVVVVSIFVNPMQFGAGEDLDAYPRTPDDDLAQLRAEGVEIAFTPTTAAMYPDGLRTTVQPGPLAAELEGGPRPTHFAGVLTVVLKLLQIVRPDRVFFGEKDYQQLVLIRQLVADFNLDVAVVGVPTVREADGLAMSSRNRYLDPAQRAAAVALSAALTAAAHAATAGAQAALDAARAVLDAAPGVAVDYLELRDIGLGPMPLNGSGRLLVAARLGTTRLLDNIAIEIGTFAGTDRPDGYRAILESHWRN

SMILES	inhibition
CCN(CC)CCNC(=O)c1ccc(CS(=O)(=O)c2ccc(Br)cc2)o1	0%
CCCCCOC(=O)C1=C(C)N(C)C(=O)NC1c1cc(Br)c(O)c(OC)c1 (stereo unspecified)	0%
COc1cc([C@@H]2[C@H]3CN(C)CC=C3C(C#N)=C(N)C2(C#N)C#N)cc2c1OCO2	0%
O=C(C1CCN(S(=O)(=O)Cc2ccccc2)CC1)N1CCN(c2ncccn2)CC1	0%
Cc1cccc2cc(CN(CCCO)C(=O)Nc3ccc(Cl)cc3)c(=O)[nH]c12	5%
CCCNC(=O)NC(C(=O)OC)C12CC3CC(CC(C3)C1)C2 (stereo unspecified)	3%
Cc1nc2sc(C(c3cccc(F)c3)N3CCC(C)CC3)c(O)n2n1 (stereo unspecified)	0%
O=C(CSc1ncnc2c1cnn2-c1ccccc1)Nc1ccccc1	5%
O=C(O)COc1ccc(S(=O)(=O)NCCc2ccccc2)cc1	6%
COc1ccc(CCNc2oc(-c3ccco3)nc2C#N)cc1	2%
COCc1[nH]nc2c1C(C1C=CCCC1)C(C#N)=C(N)O2 (stereo unspecified)	0%
CC(=O)c1c(O)cc(C)n(Nc2nc(C)cc(C)n2)c1=O	0%
Cc1cc(=O)[nH]c(S/C=C/c2ccccc2)n1	0%
COc1ccc(OCC(O)Cn2c(Br)nc3c2c(=O)[nH]c(=O)n3C)cc1 (stereo unspecified)	11%
COc1cccc2cc(C(=O)C3=C(O)C(=O)N(CCCN4CCOCC4)C3c3ccncc3)oc12 (stereo unspecified)	0%
O=C(CSc1ncc(-c2ccc(F)cc2)[nH]1)N1CCCCC1	0%
